# Data as given in the supplement of paper PMC6555819.
# Tested on: VDR:RXRa (NR concentration 270 nM, RXRa partner concentration 90 nM)
# Assay: PBM binding z-score (relative to random genomic background probes); higher = stronger binding; sequences stand for … in GC…GCGATTGACAGCGTAGAATGAAGG
# Method: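 Protein-binding microarray (Agilent 4x180K custom design, double-stranded 60-nt probes: 5' GC cap, 34-nt variable region, 24-nt constant primer region; full probe sequence given). Purified or IVT nuclear receptor:RXRα heterodimers (3:1 NR:RXRα, mostly 270:90 nM) or homodimers were incubated for 1 h in PBS with 2% milk and no ligand, then detected with Alexa488 antibodies. Fluorescence from o1-orientation probes (~5 replicates averaged) was converted to z-scores against 500 random hg19 background probes. Variable regions are seed direct-repeat (DR0–DR5) sites, all their single-nucleotide variants and half-site ablations.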
row,Sequence,PBM binding z-score
1,CCAGACAGGTGAGAAGGTAACTGAGCCTCGATTA,-0.0476
2,TCGAGTAGCTTACCAATGGGGCATTCAGCTTTCT,-0.487
3,CTACCAAGGTGAACAAGGTCGTCGATTACTATTC,5.98
4,TCTTGTAGATCAGCAGGTTAAGGAAGCTGGCCAA,0.37
5,TAGCCTCGGTCAGATCGGGCCAGTATACGCTATA,-0.637
6,TTACCAAGATGAAGGTCGTTGATCCCTCTGTAGA,0.991
7,GGAACAAGGGCAAGTTGATAGCAGAGTTTGATGG,0.829
8,CCTACTGGGCCAAAAAGGTCATTGAGGCCGATAA,6.03
9,CTCGAAAGGTCGGTTGCGGTGAGTATACGGATAA,1.11
10,CTCGAAAGGTCGTGCTCAGGTGAGTATTCCAAAC,3.26
11,CTACCAAGGTGAACAAGGTCGATGATTACTATTC,4.83
12,CCTCCGAGGACAGAAGGTCAGAGCTGTCCGCTTT,1.36
13,TCTAGTTGGTCACGGAGGTCACAGACGACGGGTA,5.81
14,ATCGCTAGGTAAAAGTTCAGTGAATCCCGAGGAT,0.809
15,TCTGCTAGGTCAACGATGATCAGCTAATCTGCTA,1.17
16,CCGCCTGGGGCAAGGTTACCATAACGCACAGCCA,0.149
17,CCTGCTAGGTCATGGTCAGTTAATCTACAGTATG,2.28
18,TATACAGGGTCATAGGCCAGAGTACGAATGTCGA,4.62
19,CGAACGAGGGCATGAGTTGATCGCAAATGCCGAT,1.34
20,CAAACTAGGTGACAGAGGTCAAAGTCCGTGCGTA,6.42

row,Sequence,PBM binding z-score
1,TCCAGTAGGTTAGGGGCATTCAGAATGGCGTCGA,0.702
2,GCAGACAGGTGAGACGCAGGTAACTCAGGGTGGC,-0.432
3,GATACAGGGTCAGCTAGAGGCCAGAGTGTGGAAA,3.39
4,TCTATTAGTCGAAGGGCAACCGACGAGTCCGTTT,0.789
5,TCATATAGGTAAAAGGTGAAATTCGGTGTGGTAA,1.58
6,ATCTCTAGGAAACAAGTTCAGTGAAAGAGAGGAC,1.45
7,ATCTCTAGGTAAAAATTCAGTGAATCCCGAGGAT,-0.13
8,TTACCAAGGTGAAGGTCGTAGATCCCTCTGTAGA,0.681
9,CTCGAAAAGTCGTGCTCAGGTGAGTATACCAAAC,-0.141
10,CCGACTGGGTCATAAGGTTACCATAAGCCAGCCC,2.81
11,GCTGCTAGGTCCACTGATGGTCAGCTAAAGCTCG,-0.609
12,CAAACTAGGTCACCGGAAGGTCAATGTCCGCATG,5.36
13,CCGACTGGGGCACAAAGGTTACCATACCATCCGG,1.73
14,ACTAGCAGGCCAAGGGTCACTCTAGATTAGTCCG,2.58
15,GCGACTGGGGCGAAGCAGGTTACCATAAGGTTGG,-0.549
16,CGAACTAGGTCATGGACAGGACAGTGAATAGTAA,2.3
17,TCATATAGGTAAACAGGTGAGAGTCCGTAAGTTA,1.01
18,TCTTGTGGATCAGCAGGTTAAGAAAGCTGGCCAA,0.405
19,TTACCAAGGTGAAGGTCGTTGCTCCCTCTGTAGA,1.36
20,TCTAGCAGGCCAGAGGGTCATTCAAGAGGTACGG,2.25
